The campaign covered roughly 5,500 compounds. About 2,000 (36%) were called active. About 18% were inconclusive and are not listed. The list shows a part of the results. Values without a mark were called inactive. Cut-off read from the data, not from the text of the source: active = normalized growth mostly below about 0.91 (no sharp cut-off); inconclusive = no clear call, values can overlap the other calls; inactive = mostly above about 0.92.
Test: chemical genetic growth profiling, strain panel (AID 1159580);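 note: tested at 20 µM; growth read once vehicle control cultures reached saturation at 30 °C; 1 = growth at the plate median or of vehicle wells; lower values mean less growth of the strain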
Conditions: growth OD
[1] = S. cerevisiae deletion strains, locus YMR263W, strain SAP30, active compounds read low
[2] = S. cerevisiae deletion strains, locus YNL153C, strain GIM3, active compounds read low
[3] = S. cerevisiae deletion strains, locus YAL013W, strain DEP1, active compounds read low
[4] = S. cerevisiae deletion strains, locus YBR229C, strain ROT2, active compounds read low
[5] = S. cerevisiae deletion strains, locus YDL101C, strain DUN1, active compounds read low
[6] = S. cerevisiae deletion strains, locus YDR150W, strain NUM1, active compounds read low
[7] = S. cerevisiae deletion strains, locus YEL061C, strain CIN8, active compounds read low
[8] = S. cerevisiae deletion strains, locus YGR078C, strain PAC10, active compounds read low
[9] = S. cerevisiae deletion strains, locus YHR030C, strain SLT2, active compounds read low
[10] = S. cerevisiae deletion strains, locus YHR087W, strain rtc3, active compounds read low
[11] = S. cerevisiae deletion strains, locus YJL187C, strain SWE1, active compounds read low
[12] = S. cerevisiae deletion strains, locus YJR043C, strain POL32, active compounds read low
[13] = S. cerevisiae deletion strains, locus YJR075W, strain HOC1, active compounds read low
[14] = S. cerevisiae deletion strains, locus YLR039C, strain RIC1, active compounds read low
[15] = S. cerevisiae deletion strains, locus YLR058C, strain SHM2 (second series), active compounds read low
[16] = S. cerevisiae deletion strains, locus YLR085C, strain ARP6, active compounds read low
[17] = S. cerevisiae deletion strains, locus YLR262C, strain YPT6, active compounds read low
[18] = S. cerevisiae deletion strains, locus YML094W, strain GIM5, active compounds read low
[19] = S. cerevisiae deletion strains, locus YMR219W, strain ESC1, active compounds read low
[20] = S. cerevisiae deletion strains, locus YNL298W, strain CLA4 (second series), active compounds read low
[21] = S. cerevisiae deletion strains, locus YNL322C, strain KRE1, active compounds read low
[22] = S. cerevisiae deletion strains, locus YNR030W, strain Alg12, active compounds read low
[23] = S. cerevisiae deletion strains, locus YPL055C, strain LGE1, active compounds read low
[24] = S. cerevisiae deletion strains, locus YPL241C, strain CIN2, active compounds read low
[25] = S. cerevisiae deletion strains, locus YPR135W, strain CTF4, active compounds read low

## Nc1nc(OCc2ccccc2)c2[nH]cnc2n1
S. cerevisiae deletion strains, locus YAL040C, strain CLN3, active compounds read low
  normalized growth: 0.994
S. cerevisiae deletion strains, locus YCL061C, strain MRC1 (second series), active compounds read low
  normalized growth: 1
S. cerevisiae deletion strains, locus YDR363W, strain ESC2, active compounds read low
  normalized growth: 1.02
S. cerevisiae deletion strains, locus YER002W, strain NOP16, active compounds read low
  normalized growth: 1
[1]
  normalized growth: 1
[2]
  normalized growth: 0.999
S. cerevisiae deletion strains, locus YNL175C, strain NOP13, active compounds read low
  normalized growth: 0.982
S. cerevisiae deletion strains, locus YNL197C, strain WHI3, active compounds read low
  normalized growth: 0.984
S. cerevisiae deletion strains, locus YNL224C, strain SQS1, active compounds read low
  normalized growth: 1.02
S. cerevisiae deletion strains, locus YOR083W, strain WHI5 (second series), active compounds read low
  normalized growth: 1.01

## O=[N+]([O-])c1cc(C(F)(F)F)c(N2CCCCC2)cc1N1CCCCC1
[3]
  normalized growth: 0.996
[4]
  normalized growth: 0.994
[5]
  normalized growth: 1.03
[6]
  normalized growth: 1.01
[7]
  normalized growth: 0.967
[8]
  normalized growth: 1.01
[9]
  normalized growth: 1.01
[10]
  normalized growth: 0.98
[11]
  normalized growth: 0.977
[12]
  normalized growth: 1.01
[13]
  normalized growth: 0.996
[14]
  normalized growth: 0.864
[15]
  normalized growth: 0.974
[16]
  normalized growth: 0.915
[17]
  normalized growth: 0.972
[18]
  normalized growth: 0.973
[19]
  normalized growth: 0.983
[1]
  normalized growth: 1.01
S. cerevisiae deletion strains, locus YMR307W, strain GAS1, active compounds read low
  normalized growth: 1.02
[2]
  normalized growth: 1.03
[20]
  normalized growth: 1.03
[21]
  normalized growth: 0.989
[22]
  normalized growth: 0.989
[23]
  normalized growth: 0.978
[24]
  normalized growth: 1.02
[25]
  normalized growth: 0.977
S. cerevisiae strains, strain wild type, active compounds read low
  normalized growth: 0.992

## O=[N+]([O-])c1ccc(N2CCCCC2)nc1N1CCCCC1
[3]
  normalized growth: 0.967
[4]
  normalized growth: 0.96
[5]
  normalized growth: 0.978
[6]
  normalized growth: 0.961
[7]
  normalized growth: 0.95
[8]
  normalized growth: 0.963
S. cerevisiae deletion strains, locus YGR229C, strain SMI1, active compounds read low
  normalized growth: 0.961
[9]
  normalized growth: 0.587 (active)
[10]
  normalized growth: 0.943
[11]
  normalized growth: 0.954
[12]
  normalized growth: 0.977
[13]
  normalized growth: 0.914
[14]
  normalized growth: 0.581 (active)
[15]
  normalized growth: 0.954
[16]
  normalized growth: 0.568 (active)
[17]
  normalized growth: 0.59 (active)
[18]
  normalized growth: 0.9
[19]
  normalized growth: 0.944 (active)
[1]
  normalized growth: 0.95
[2]
  normalized growth: 0.909 (active)
[20]
  normalized growth: 0.906
[21]
  normalized growth: 0.921 (active)
[22]
  normalized growth: 0.89
[23]
  normalized growth: 0.908
[24]
  normalized growth: 0.803 (active)
[25]
  normalized growth: 0.587 (active)
